Measured values: article PMC12820563, “FoxP3 forms a head-to-head dimer in vivo and stabilizes its multimerization on adjacent microsatellites”
In all, about 16,000 sequences were measured (“rpm ratio (pull-down/input)”: median about 0.94, highest 2% from about 1.7 on). This is one part of a sample in which the highest values are shown more often than they occur.

target: T1, MBP-FoxP1dN (Mus musculus, UniProt P58462 326-579); test: PD-seq (MBP pull-down with sequencing); 20 mM Tris-HCl pH 7.5, 100 mM NaCl, 1.5 mM MgCl2, 0.4 uM protein, 0.1 uM dsDNA library, 30 min, room temperature, amylose pull-down; high values mean tight binding; conditions: protein: recombinant; tags: His6-MBP; chain copies: 2; dsDNA, one strand shown
T1 sequence: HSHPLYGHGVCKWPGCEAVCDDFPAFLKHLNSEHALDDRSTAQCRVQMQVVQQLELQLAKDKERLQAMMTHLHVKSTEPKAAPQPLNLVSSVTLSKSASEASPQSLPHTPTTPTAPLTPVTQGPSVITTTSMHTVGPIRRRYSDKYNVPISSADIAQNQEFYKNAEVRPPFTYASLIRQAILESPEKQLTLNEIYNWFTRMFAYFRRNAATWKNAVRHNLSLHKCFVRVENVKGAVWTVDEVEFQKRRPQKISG
Procedure, shortened: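 Binding is given as reads-per-million enrichment, pull-down over input, with replicates pooled. The bait was an N-terminus-lacking mouse FoxP3 or FoxP1 fragment with a His6-MBP tag, expressed in E. coli and used at 0.4 µM with 0.1 µM Klenow-filled degenerate double-stranded DNA library for 30 min at room temperature in Tris pH 7.5 buffer with NaCl and MgCl2. Amylose resin pull-down with three washes was followed by proteinase K release, PCR barcoding and Illumina sequencing.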

Row | Sequence | binding signal
1 | GATGATTGTTCTCCCAGCTGATGAATTCTTGCTGTCGAGTAAACAAATTTTCCTAATCTTTCTGTTCAAGCGCCATCTAC | 1.45 RPM ratio (pull-down/input)
2 | GATGATTGTTCTCCCAGCTGATGAATTATCATCATCGAGTAAACAAATTTTCCTAATCTTTCTGTTCAAGCGCCATCTAC | 1.12 RPM ratio (pull-down/input)
3 | GATGATTGTTCTCCCAGCTGATGAATTACATGGTTCGAGTAAACAAATTTTCCTAATCTTTCTGTTCAAGCGCCATCTAC | 1.12 RPM ratio (pull-down/input)
4 | GATGATTGTTCTCCCAGCTGATGAATTACAATAATCGAGTAAACAAATTTTCCTAATCTTTCTGTTCAAGCGCCATCTAC | 1.83 RPM ratio (pull-down/input)
5 | GATGATTGTTCTCCCAGCTGATGAATTCAGATTATCGAGTAAACAAATTTTCCTAATCTTTCTGTTCAAGCGCCATCTAC | 0.977 RPM ratio (pull-down/input)
6 | GATGATTGTTCTCCCAGCTGATGAATTTTACTAATCGAGTAAACAAATTTTCCTAATCTTTCTGTTCAAGCGCCATCTAC | 1.14 RPM ratio (pull-down/input)
7 | GATGATTGTTCTCCCAGCTGATGAATTCGTCGTGTCGAGTAAACAAATTTTCCTAATCTTTCTGTTCAAGCGCCATCTAC | 0.922 RPM ratio (pull-down/input)
8 | GATGATTGTTCTCCCAGCTGATGAATTATTCGTTTCGAGTAAACAAATTTTCCTAATCTTTCTGTTCAAGCGCCATCTAC | 1.01 RPM ratio (pull-down/input)
9 | GATGATTGTTCTCCCAGCTGATGAATTTTGTGTTTCGAGTAAACAAATTTTCCTAATCTTTCTGTTCAAGCGCCATCTAC | 1.58 RPM ratio (pull-down/input)
10 | GATGATTGTTCTCCCAGCTGATGAATTTTTCGCGTCGAGTAAACAAATTTTCCTAATCTTTCTGTTCAAGCGCCATCTAC | 1.01 RPM ratio (pull-down/input)
11 | GATGATTGTTCTCCCAGCTGATGAATTAGATTGCTCGAGTAAACAAATTTTCCTAATCTTTCTGTTCAAGCGCCATCTAC | 0.987 RPM ratio (pull-down/input)
12 | GATGATTGTTCTCCCAGCTGATGAATTCTCGTCATCGAGTAAACAAATTTTCCTAATCTTTCTGTTCAAGCGCCATCTAC | 0.998 RPM ratio (pull-down/input)
13 | GATGATTGTTCTCCCAGCTGATGAATTGGATGTATCGAGTAAACAAATTTTCCTAATCTTTCTGTTCAAGCGCCATCTAC | 1.1 RPM ratio (pull-down/input)
14 | GATGATTGTTCTCCCAGCTGATGAATTCTTTAGGTCGAGTAAACAAATTTTCCTAATCTTTCTGTTCAAGCGCCATCTAC | 0.821 RPM ratio (pull-down/input)
15 | GATGATTGTTCTCCCAGCTGATGAATTTCTGTCCTCGAGTAAACAAATTTTCCTAATCTTTCTGTTCAAGCGCCATCTAC | 0.915 RPM ratio (pull-down/input)
16 | GATGATTGTTCTCCCAGCTGATGAATTGTTGCTCTCGAGTAAACAAATTTTCCTAATCTTTCTGTTCAAGCGCCATCTAC | 1.39 RPM ratio (pull-down/input)
17 | GATGATTGTTCTCCCAGCTGATGAATTATGACCTTCGAGTAAACAAATTTTCCTAATCTTTCTGTTCAAGCGCCATCTAC | 0.925 RPM ratio (pull-down/input)

Row | Sequence | binding signal
18 | GATGATTGTTCTCCCAGCTGATGAATTCGACATATCGAGTAAACAAATTTTCCTAATCTTTCTGTTCAAGCGCCATCTAC | 0.996 RPM ratio (pull-down/input)
19 | GATGATTGTTCTCCCAGCTGATGAATTAGACGCGTCGAGTAAACAAATTTTCCTAATCTTTCTGTTCAAGCGCCATCTAC | 0.99 RPM ratio (pull-down/input)
20 | GATGATTGTTCTCCCAGCTGATGAATTTTTTTTCTCGAGTAAACAAATTTTCCTAATCTTTCTGTTCAAGCGCCATCTAC | 0.756 RPM ratio (pull-down/input)
21 | GATGATTGTTCTCCCAGCTGATGAATTGGACTATTCGAGTAAACAAATTTTCCTAATCTTTCTGTTCAAGCGCCATCTAC | 0.893 RPM ratio (pull-down/input)
22 | GATGATTGTTCTCCCAGCTGATGAATTTGGGCCATCGAGTAAACAAATTTTCCTAATCTTTCTGTTCAAGCGCCATCTAC | 0.878 RPM ratio (pull-down/input)
23 | GATGATTGTTCTCCCAGCTGATGAATTGTTTGTGTCGAGTAAACAAATTTTCCTAATCTTTCTGTTCAAGCGCCATCTAC | 2.77 RPM ratio (pull-down/input)
24 | GATGATTGTTCTCCCAGCTGATGAATTTTTATTTTCGAGTAAACAAATTTTCCTAATCTTTCTGTTCAAGCGCCATCTAC | 2.75 RPM ratio (pull-down/input)
25 | GATGATTGTTCTCCCAGCTGATGAATTCAGAAACTCGAGTAAACAAATTTTCCTAATCTTTCTGTTCAAGCGCCATCTAC | 0.844 RPM ratio (pull-down/input)
26 | GATGATTGTTCTCCCAGCTGATGAATTGGTGTAATCGAGTAAACAAATTTTCCTAATCTTTCTGTTCAAGCGCCATCTAC | 1.49 RPM ratio (pull-down/input)
27 | GATGATTGTTCTCCCAGCTGATGAATTACCAATCTCGAGTAAACAAATTTTCCTAATCTTTCTGTTCAAGCGCCATCTAC | 0.961 RPM ratio (pull-down/input)
28 | GATGATTGTTCTCCCAGCTGATGAATTTGAGTGATCGAGTAAACAAATTTTCCTAATCTTTCTGTTCAAGCGCCATCTAC | 0.906 RPM ratio (pull-down/input)
29 | GATGATTGTTCTCCCAGCTGATGAATTTAGTGTTTCGAGTAAACAAATTTTCCTAATCTTTCTGTTCAAGCGCCATCTAC | 1.15 RPM ratio (pull-down/input)
30 | GATGATTGTTCTCCCAGCTGATGAATTCTGTTATTCGAGTAAACAAATTTTCCTAATCTTTCTGTTCAAGCGCCATCTAC | 1.78 RPM ratio (pull-down/input)
31 | GATGATTGTTCTCCCAGCTGATGAATTTGATTGATCGAGTAAACAAATTTTCCTAATCTTTCTGTTCAAGCGCCATCTAC | 1.1 RPM ratio (pull-down/input)
32 | GATGATTGTTCTCCCAGCTGATGAATTAGCTCAGTCGAGTAAACAAATTTTCCTAATCTTTCTGTTCAAGCGCCATCTAC | 0.833 RPM ratio (pull-down/input)
33 | GATGATTGTTCTCCCAGCTGATGAATTTTTTATCTCGAGTAAACAAATTTTCCTAATCTTTCTGTTCAAGCGCCATCTAC | 0.997 RPM ratio (pull-down/input)
34 | GATGATTGTTCTCCCAGCTGATGAATTTGTGTAATCGAGTAAACAAATTTTCCTAATCTTTCTGTTCAAGCGCCATCTAC | 1.97 RPM ratio (pull-down/input)
